Compound activity deposited in PubChem by National Center for Advancing Translational Sciences (NCATS).
The list is not random: actives were taken first. Their share in the collection is about 3.4%.
Sm TGR block = inhibitors of Schistosoma mansoni thioredoxin glutathione reductase; Q962Y6; purified TGR, DTNB reduction, TNB absorbance 405 nm; Potency, µM (doses to about 114 µM), hits mostly inhibitors; hit rate 3% among 360,000; AID 485364; further: nearly all actives have a fitted effect of over 60% in size
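Kinetic colorimetric format: TGR-catalysed, NADPH-driven DTNB reduction monitored via TNB absorbance. Enzyme dispensed at 20 nM; compound exposure 15 min at room temperature before reaction start.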
AmpC no deterg = blocks E. coli AmpC beta-lactamase in detergent-free assay; AID 485341; P00811; AmpC nitrocefin hydrolysis, absorbance 480 nm, 0.0001% Triton; hit rate 0.52% among 330,000; Potency, µM (doses to about 57.1 µM), hits mostly inhibitors; further: nearly all actives have a fitted effect of over 20% in size
Target sequence (P00811 whole entry, looked up): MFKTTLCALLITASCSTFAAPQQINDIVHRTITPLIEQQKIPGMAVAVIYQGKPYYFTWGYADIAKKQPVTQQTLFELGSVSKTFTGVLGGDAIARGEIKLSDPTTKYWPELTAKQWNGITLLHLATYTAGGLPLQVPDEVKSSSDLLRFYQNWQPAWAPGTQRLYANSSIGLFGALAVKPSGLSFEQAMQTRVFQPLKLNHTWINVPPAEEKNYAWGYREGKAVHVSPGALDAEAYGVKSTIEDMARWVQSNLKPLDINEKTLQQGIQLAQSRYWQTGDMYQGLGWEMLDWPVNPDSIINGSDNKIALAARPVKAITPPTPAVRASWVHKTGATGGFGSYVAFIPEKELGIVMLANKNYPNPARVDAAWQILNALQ
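AmpC (5.3 nM in the dispensed reagent) in 20 mM phosphate pH 7.0 with 0.01% (detergent screen) or 0.0001% Triton X-100 was preincubated with compounds for 15 min at room temperature. Nitrocefin was then added from an 800 uM solution, and hydrolysis was followed at 480 nm.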
AmpC inh detg = blocks E. coli AmpC beta-lactamase in detergent assay; hit rate 0.041% among 370,000; Potency, µM (top dose mostly 114 µM), actives largely listed as inhibitors; AmpC hydrolysis of nitrocefin, absorbance 480 nm, 0.01% Triton; P00811; AID 485294; further: nearly all actives have a fitted effect of over 25% in size
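AmpC (5.3 nM in the dispensed reagent) in 20 mM phosphate pH 7.0 with 0.01% (detergent screen) or 0.0001% Triton X-100 was preincubated with compounds for 15 min at room temperature. Nitrocefin was then added from an 800 uM solution, and hydrolysis was followed at 480 nm.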
RE007 growth inh = less growth of the S. pombe RE007 Vpr strain | S. pombe RE007 Vpr strain, BacTiter-Glo ATP luminescence, 24 h | AID 651644 | hit rate 0.21% among 360,000 | Potency, µM (top dose mostly 92.2 µM), hits mostly inhibitors; active means well fitted falling curve with a large enough effect; inconclusive means small, poorly fitted or top-dose-only effect; inactive means no such curve, though single readings can be large or run the other way; further: nearly all actives have a fitted effect of over 50% in size
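Fission yeast RE007 carrying one integrated HIV-1 vpr copy, seeded at OD 0.01 in PMG+AL medium with 23 nL pinned compound. Grown 24 h at 30 degrees; viability read by BacTiter-Glo luminescence after 5 min.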
FBPA Giardia inh = blocks Giardia fructose-bisphosphate aldolase activity. A8B2U2. Potency, µM (titrated, usually from 59.6 µM), hits mostly inhibitors. purified Giardia FBPA. hit rate 0.71% among 290,000. AID 2451; further: nearly all actives have a fitted effect of over 55% in size
Target sequence (A8B2U2 whole entry, looked up): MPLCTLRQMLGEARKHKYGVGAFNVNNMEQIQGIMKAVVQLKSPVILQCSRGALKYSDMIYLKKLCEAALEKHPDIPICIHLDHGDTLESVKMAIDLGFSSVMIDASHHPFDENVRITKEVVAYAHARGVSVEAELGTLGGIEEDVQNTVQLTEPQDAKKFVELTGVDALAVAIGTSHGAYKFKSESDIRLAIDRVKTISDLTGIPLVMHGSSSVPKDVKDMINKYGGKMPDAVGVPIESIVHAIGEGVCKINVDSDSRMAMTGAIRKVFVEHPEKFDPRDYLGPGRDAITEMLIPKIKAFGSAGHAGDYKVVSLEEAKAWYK
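40 nM FBPA preincubated 10 min at RT with compound (up to 57.5 uM final), then substrate plus GAPDH/TPI/NAD/arsenate coupling and diaphorase/resazurin added. Fluorescence read after 20 min at RT, 525/598 nm.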
Hits are given with their value; ! = a repeat was not active; [ ] = remark or other dose. Unless noted, the call rests on the fitted dose curve; in most records, active means well fitted curve in the direction sought with a large enough effect; inconclusive means small, poorly fitted or top-dose-only effect, or another doubt; inactive means no such curve, though single readings can be large; an effect the other way counts as inactive or inconclusive.

What do the screens show for `CCCCN(C(=O)Cn1nnc2ccccc21)C(C(=O)NCc1ccco1)c1ccncc1` (stereo not given)?
Sm TGR block: 56µM; AmpC no deterg: inactive; AmpC inh detg: inactive; RE007 growth inh: inactive; FBPA Giardia inh: inactive

What do the screens show for `CCc1cc(=O)oc2cc(C)c(CN3CCCC(C)C3)c(O)c12` (stereo not given)?
Sm TGR block: inconclusive; AmpC no deterg: inactive; AmpC inh detg: inactive; RE007 growth inh: inactive; FBPA Giardia inh: inactive

What do the screens show for `CC1(C)OC(C)(C)/C(=C/Nc2ccc(O)cc2)C1=O`?
Sm TGR block: inactive; AmpC no deterg: inactive; AmpC inh detg: inconclusive; RE007 growth inh: inactive; FBPA Giardia inh: 2.8µM

How did COC(=O)[C@@]12C[C@@H](CC(=O)NCc3ccc(C)o3)C(=O)N(CCc3ccc(OC)c(OC)c3)C1=CCC(C)(C)C2 do in these assays?
RE007 growth inh: inactive

How did CCOC(=O)c1cc2c(=O)n3ccccc3nc2n(C)c1=NC(=O)c1cc2ccccc2o1 do in these assays?
Sm TGR block: inactive; AmpC inh detg: inactive

How did CC(C)(C)c1ccc(C(=O)Nc2ccc(Cl)cc2C(=O)c2ccccc2)cc1 do in these assays?
Sm TGR block: inactive; AmpC inh detg: inactive

Results for O=C(Nc1ccc(N2CCCC2)cc1)c1ccccc1F ?
Sm TGR block: inconclusive; AmpC no deterg: inactive; AmpC inh detg: inactive; RE007 growth inh: inactive; FBPA Giardia inh: inconclusive

How did COC1=C(OC)C(=O)C(Sc2ccc3ccccc3c2)=CC1=O do in these assays?
RE007 growth inh: 7.1µM

What do the screens show for `CCOC(=O)Cc1csc(NC(=O)/C=C/c2ccc(Br)o2)n1`?
Sm TGR block: 10µM; AmpC no deterg: inactive; AmpC inh detg: inactive; RE007 growth inh: inactive; FBPA Giardia inh: inactive

How did c1ccc(Cn2ncc3c(N4CCN(C(c5ccccc5)c5ccccc5)CC4)ncnc32)cc1 do in these assays?
Sm TGR block: 45µM; AmpC no deterg: inactive; AmpC inh detg: inconclusive; RE007 growth inh: inactive; FBPA Giardia inh: inactive

What do the screens show for `CC(=O)Nc1ccc2nc(-c3ccc(Br)o3)[nH]c2c1`?
Sm TGR block: 25µM; AmpC no deterg: inactive; AmpC inh detg: inactive; RE007 growth inh: inactive; FBPA Giardia inh: inactive

How did Cc1ccnc(NC(=O)C2CCC(CNc3c(N4CCCC4)c(=O)c3=O)CC2)c1 (stereo not given) do in these assays?
Sm TGR block: inactive; AmpC no deterg: 2.24µM; AmpC inh detg: inconclusive; RE007 growth inh: inactive; FBPA Giardia inh: inactive

What do the screens show for `CC(C)(C)NC(=O)C(c1ccncc1)N(Cc1ccc(F)cc1)C(=O)c1ccc(-c2ccccc2)[nH]1` (stereo not given)?
Sm TGR block: 32µM; AmpC no deterg: inactive; AmpC inh detg: inactive; RE007 growth inh: inactive; FBPA Giardia inh: inactive

Results for O=C(O)CC1Oc2ccc(Cl)cc2NC1=O (stereo not given) ?
Sm TGR block: inactive; AmpC no deterg: 11µM; AmpC inh detg: inconclusive; RE007 growth inh: inactive; FBPA Giardia inh: inactive

Results for CN1c2ccsc2/C(=N/Nc2ccccc2)CS1(=O)=O ?
Sm TGR block: inconclusive; AmpC no deterg: inactive; AmpC inh detg: inconclusive; RE007 growth inh: 44.7µM; FBPA Giardia inh: inactive

Results for Cc1ccc(S(=O)(=O)N2[C@@H](Cc3ccccc3)CO[C@H]2CC(=O)c2cccs2)cc1 ?
RE007 growth inh: inactive

Results for CCN(CC)CCn1c(SCC(=O)NCc2ccco2)nc2c(sc3ccccc32)c1=O ?
Sm TGR block: 31.6µM; AmpC no deterg: inactive; AmpC inh detg: inactive; RE007 growth inh: inactive; FBPA Giardia inh: inactive

How did CC(=O)Cc1nsc(NC(=O)c2ccco2)n1 do in these assays?
Sm TGR block: 44.7µM; AmpC no deterg: inactive; AmpC inh detg: inactive; RE007 growth inh: inactive; FBPA Giardia inh: inactive

Results for COCCN=C1N[C@@H](c2ccc(Br)cc2)C(C(=O)OC)=C(C)N1Cc1ccccc1 ?
Sm TGR block: inactive; AmpC no deterg: inactive; AmpC inh detg: inconclusive; RE007 growth inh: inactive; FBPA Giardia inh: inactive

How did Cc1cc(C)c2c(C(C)(C)C)nn(-c3ccccc3)c2n1 do in these assays?
Sm TGR block: inconclusive; AmpC no deterg: inactive; AmpC inh detg: inactive; RE007 growth inh: inactive; FBPA Giardia inh: inactive

What do the screens show for `CSc1ncc(C(=O)Nc2cccc(S(N)(=O)=O)c2)n1-c1ccccc1`?
Sm TGR block: inactive; AmpC no deterg: inactive; AmpC inh detg: inactive; RE007 growth inh: inactive; FBPA Giardia inh: inactive

What do the screens show for `COc1ccc(/C=N/NC(=O)c2ccccc2OCc2ccccc2)c(OC)c1`?
Sm TGR block: inactive; AmpC no deterg: inactive; AmpC inh detg: inactive; RE007 growth inh: inactive; FBPA Giardia inh: inactive

Results for CCNc1oc(COc2cccc(C)c2)nc1C#N ?
Sm TGR block: inactive; AmpC no deterg: inactive; AmpC inh detg: inconclusive; RE007 growth inh: inactive; FBPA Giardia inh: inactive

What do the screens show for `Cc1cccc(C(=O)NCc2nnc(SCC(=O)NC3=NCCS3)n2C)c1`?
Sm TGR block: inactive; AmpC no deterg: inactive; AmpC inh detg: inactive; RE007 growth inh: inactive; FBPA Giardia inh: inactive

Results for O=C(O)c1ccccc1C(=O)NNc1ccc(F)cc1 ?
Sm TGR block: 50.1µM; AmpC no deterg: inactive; AmpC inh detg: inactive; RE007 growth inh: inactive; FBPA Giardia inh: inactive

How did CCOC(=O)c1cccc(S(=O)(=O)N(CCO)Cc2cc3cc(OC)ccc3[nH]c2=O)c1 do in these assays?
Sm TGR block: inactive; AmpC no deterg: inactive; AmpC inh detg: inactive; RE007 growth inh: inactive; FBPA Giardia inh: inactive

What do the screens show for `Cc1cc(N2C(=O)C(O)=C(C(=O)c3cc4ccccc4o3)C2c2cccs2)no1` (stereo not given)?
Sm TGR block: 56µM; AmpC no deterg: inactive; AmpC inh detg: inactive; RE007 growth inh: inactive

Results for O=[N+]([O-])c1ccc(O)c(C=Nc2ccc3c(c2)OCO3)c1 ?
Sm TGR block: inactive; AmpC no deterg: inactive; AmpC inh detg: inactive; RE007 growth inh: inactive; FBPA Giardia inh: inactive

How did Cc1ccc(CN2CCN(C(=O)c3ccco3)CC2)cc1 do in these assays?
Sm TGR block: inactive; AmpC no deterg: inactive; AmpC inh detg: inactive; RE007 growth inh: inactive; FBPA Giardia inh: inactive

What do the screens show for `CCc1ccc(C(=O)/C=C/c2ccc([N+](=O)[O-])o2)cc1`?
Sm TGR block: 3.2µM; AmpC no deterg: inactive; AmpC inh detg: inactive; RE007 growth inh: inactive; FBPA Giardia inh: inactive

How did CCOC(=O)C1=C(C)OC(=Cc2ccc(OC)cc2)C1=O do in these assays?
RE007 growth inh: inactive

How did COc1ccc(-c2noc(CCC(=O)NCc3ccco3)n2)cc1 do in these assays?
Sm TGR block: 40µM; AmpC no deterg: inactive; AmpC inh detg: inactive; RE007 growth inh: inactive; FBPA Giardia inh: inactive

Results for Cc1[nH]c2ccccc2c1C(C[N+](=O)[O-])c1cccc(O)c1 (stereo not given) ?
Sm TGR block: inactive; AmpC no deterg: inactive; AmpC inh detg: inactive; RE007 growth inh: inactive; FBPA Giardia inh: inactive
